Results filed as inconclusive are left out. Active and inactive are the calls of the source. Unless noted, the call rests on the fitted dose curve; in most records, active means well fitted curve in either direction with a large enough effect (not every such curve was filed as active); inconclusive means small, poorly fitted or top-dose-only effect, or another doubt; inactive means flat fitted curve, though single readings scatter.
Legend:
[1] = molecular target: Lysosomal acid glucosylceramidase (Homo sapiens) (UniProt P04062); test: Glucocerebrosidase-p2 (AID 348; in the data active means potency below about 10 µM; further: potency means the concentration at half of the fitted maximal effect); settings: purified GBA, blue fluorogenic substrate, 40 min
Summary of the method: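 Compounds titrated from 0.6 nM upwards against 0.2 nM enzyme in pH 5.9 citric acid/KH2PO4, taurocholate, tween-20; blue fluorogenic substrate 80 uM, 40 min room temperature, stopped and read Ex 365/Em 440 for AC50.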

[2] = AP1 Signaling Pathway (AID 357); settings: ME-180 AP-1-bla reporter, EGF-induced, beta-lactamase ratio, 5 h; at 7.69 µM (top of the series) unless noted; further: on the % scale 0 is the no-effect control and ±100 the full control effect
Summary of the method: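 ME-180 cells with beta-lactamase reporter under AP-1 response element, stimulated with EC50 EGF; compounds tested in titration series, 5 h at 37 °C. CCF4 substrate added 2.5 h at room temperature; 460/530 nm emission ratio gave %activity and AC50.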

[3] = NFAT Signaling Pathway (AID 444); settings: Jurkat NFAT-bla M1, carbachol, beta-lactamase ratio, 5 h; at 7.69 µM (top of the series) unless noted;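 further: carbachol stimulus at about its EC50 of 1 µM final; on the % scale 0 is the no-effect control and ±100 the full control effect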
Summary of the method: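 Jurkat cells with NFAT-driven β-lactamase reporter and co-expressed M1 receptor, stimulated with carbachol (final 1 uM, ~EC50), compound titration, 5 h at 37 °C. CCF4 loaded 1 h at RT; 460/530 nm ratio gave %activity and AC50.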

[4] = Stat Signaling Pathway (AID 446); settings: ME-180 SIE beta-lactamase reporter, IL-6 stimulated, 5 h; at 7.69 µM (top of the series) unless noted;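 further: ME-180 cervical cancer cells given 40 pM IL-6 alongside compound; SIE-controlled beta-lactamase reporter measured as 460/530 nm FRET emission ratio; on the % scale 0 is the no-effect control and ±100 the full control effect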
Summary of the method: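 Reporter line: ME-180 cervical carcinoma, SIE-beta-lactamase. Treatment: compound with 40 pM IL-6, 5 hrs, 37 C, in low-serum OPTI-MEM with 10 mM HEPES pH 7.3. Detection: 460/530 nm fluorescence.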

[5] = molecular target: Glucocorticoid receptor (Homo sapiens) (UniProt P04150); test: GR-EFC Redistribution (AID 451; calls by dose curve; further: potency means the concentration at half of the fitted maximal effect); settings: CHO-K1 GR-EFC translocation, beta-gal luminescence, 2 h
Summary of the method: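 CHO-K1 cells expressing nuclear EA and GR-ED fragments of b-gal; compounds titrated up to 46 uM final, 2 h at 37 C. GR nuclear translocation read as complemented b-gal luminescence after 1 h RT detection.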

[6] = molecular target: Mitogen-activated protein kinase 10 (Mus musculus) (UniProt Q61831); test: JNK3 AlphaScreen Assay (AID 530); settings: JNK3 lysate, c-Jun phosphorylation; series mostly up to 57.1 µM;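 further: kinase came from lysate of stimulated human HepG2 cells; signal reports phosphorylation of biotinylated GST-cJun 1-79 at Ser73 with 10 µM ATP; on the % scale 0 is the no-effect control and ±100 the full control effect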
Summary of the method: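 Pre-activated (IL-1β/TNFα) JNK3 in HepG2 lysates phosphorylates biotin-GST-cJun(1-79), 10 uM ATP; anti-phospho-cJun(Ser73) AlphaScreen read at room temperature, pH 7.6 Tris buffer. Compounds pre-incubated 15 min as titrations.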

[7] = molecular target: 3',5'-cyclic-AMP phosphodiesterase 4B (Homo sapiens) (UniProt Q07343); test: qHTS Assay for Inhibitors of PDE-IV (AID 607; active means well fitted activation curve with a large enough effect in the main read-out, with a control signal flat, not every such curve was filed as active; further: % of control where 0% means no effect); settings: HEK293 ACTOne CNG channel cells, membrane potential fluorescence; series mostly up to 22.9 µM
Summary of the method: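 Cell-based read-out of cAMP via a modified cyclic nucleotide-gated channel and membrane potential dye (535/590 nm) in HEK293 cells expressing PDE4 endogenously. Compounds tested up to 22.9 uM final; 100 uM RO 20-1724 reference.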

[8] = molecular target: Cytochrome P450 3A4 (Homo sapiens) (UniProt P08684); test: qHTS Assay for Activators of Cytochrome P450 3A4 (AID 885; active means well fitted curve in the direction sought with a large enough effect; an effect the other way counts as inactive or inconclusive; further: nearly all actives have a fitted effect of over 65% in size); settings: recombinant CYP3A4, Luciferin-PPXE luminescence, 60 min; series mostly up to 57.1 µM
Summary of the method: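 Signal was normalized against complete inhibition by 57 uM ketoconazole. The reaction used 20nM CYP3A4 with 25uM Luciferin-PPXE, 10-min compound preincubation and a 60-min NADPH-supported step at RT.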

[9] = molecular target: Dual specificity protein kinase CLK4 (Homo sapiens) (UniProt Q9HAZ1); test: qHTS Assay for Inhibitors of CDC-like Kinase 4 (ADP-FP Assay) (AID 1795; active means well fitted curve in the direction sought with a large enough effect; an effect the other way counts as inactive or inconclusive;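 further: recombinant human CLK4 phosphorylating RS repeat peptide at 1 µM ATP; on the % scale 0 is the no-effect control and ±100 the full control effect; nearly all actives have a fitted effect of over 60% in size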); settings: Transcreener ADP fluorescence polarization; series mostly up to 50 µM
Summary of the method: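 Inhibition of ADP formation by 6.25 nM Clk4 is measured using 1 uM ATP and 100 uM RS repeat peptide over one hour. Produced ADP displaces a fluorescent tracer from antibody, lowering polarization.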

[10] = molecular target: Ubiquitin carboxyl-terminal hydrolase 1 (Homo sapiens) (UniProt O94782); test: Inhibitors of USP1/UAF1: Pilot qHTS (AID 504865; active means well fitted curve in the direction sought with a large enough effect; an effect the other way counts as inactive or inconclusive;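 further: rhodamine fluorescence freed from ubiquitin-rhodamine substrate followed over time; top concentration of the series differs between compounds; on the % scale 0 is the no-effect control and ±100 the full control effect; nearly all actives have a fitted effect of over 35% in size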); settings: purified USP1/UAF1, Ub-rhodamine cleavage fluorescence; series mostly up to 54.9 µM
Summary of the method: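 Kinetic fluorescence assay: 1nM USP1/UAF1, 15 min compound preincubation, then 150nM Ub-Rho; 480/540 nm.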

[11] = Primary qHTS for small molecule stabilizers of the endoplasmic reticulum resident proteome: Secreted ER Calcium Modulated Protein (SERCaMP) assay (AID 1508630; active means well fitted curve in the direction sought with a large enough effect; an effect the other way counts as inactive or inconclusive; further: on the % scale 0 is the no-effect control and ±100 the full control effect); settings: SH-SY5Y GLuc-SERCaMP (Gaussia luciferase released on ER calcium loss) secretion, thapsigargin, luminescence; series mostly up to 38.4 µM
Summary of the method: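 GLuc-SERCaMP-expressing SH-SY5Y cells, pretreated 16 h with compound, are challenged with thapsigargin to empty ER calcium stores; after 4 h, coelenterazine is added directly to the medium and luminescence is imaged.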

[12] = molecular target: Cytochrome P450 1A2 (Homo sapiens) (UniProt P05177); test: p450-cyp1a2 (AID 410; calls by dose curve; further: potency means the concentration at half of the fitted maximal effect;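 on activity change, negative = inhibition: -100% = full effect of reference inhibitor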); settings: recombinant CYP1A2, luciferin-ME demethylation, luminescence; series mostly up to 57 µM
Summary of the method: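 Luminescent readout of luciferin formed from Luciferin-ME by human CYP1A2; data normalized against complete inhibition by 57 uM furafylline. Enzyme 20nM, substrate 100uM at Km, 100mM KPO4 buffer, 60 min reaction at room temperature.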

[13] = molecular target: Glucocorticoid receptor (Homo sapiens) (UniProt P04150); test: GR-GFP Redistribution (AID 450;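 active means compounds whose dose series gives a full or clear partial fitted curve of increased nuclear translocation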; further: potency means the concentration at half of the fitted maximal effect); settings: U2OS GR-GFP nuclear translocation, laser cytometry, 2 h
[14] = molecular target: Cytochrome P450 3A4 (Homo sapiens) (UniProt P08684); test: qHTS Assay for Inhibitors and Substrates of Cytochrome P450 3A4 (AID 884; active means well fitted curve in the direction sought with a large enough effect; an effect the other way counts as inactive or inconclusive; further: potency means the concentration at half of the fitted maximal effect; nearly all actives have a fitted effect of over 50% in size); settings: recombinant CYP3A4, Luciferin-PPXE luminescence; series mostly up to 57.1 µM
Summary of the method: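 20 nM human CYP3A4 with 25 uM Luciferin-PPXE (at KM) in 200 mM KPO4, preincubated 10 min with compound; NADPH regeneration started a 60 min RT reaction. Luciferin detected by luminescence, normalized to 57 uM ketoconazole as full inhibition.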

[15] = Confirmation and Secondary Assay for Modulators of Hemoglobin Beta Chain Splicing at IVS2 654 locus (AID 910; active means well fitted curve in the direction sought with a large enough effect; an effect the other way counts as inactive or inconclusive;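 further: HeLa cells stably carrying EGFP split by mutant beta-globin IVS2-654 intron; % of control where 0% means no effect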); settings: HeLa EGFP-654 splicing reporter, GFP fluorescence, 48 h; series mostly up to 38.3 µM
Summary of the method: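 HeLa cells stably expressing EGFP interrupted by β-globin IVS2-654 intron, seeded overnight in Opti-MEM/2% FCS, then treated 2 days at 37 °C. Restored splicing read as total peak GFP intensity per well by laser scanning cytometry (488 nm excitation, 500–520 nm emission); 500 nM antisense PNA as control.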

[16] = qHTS Assay for Identification of Small Molecule Agonists for Hypoxia Response Element Signaling Pathway (AID 914; active means well fitted activation curve with a large enough effect in the signal ratio, with a control signal flat, not every such curve was filed as active; the % refers to the signal ratio; further: % of control where 0% means no effect); settings: ME-180 (cervical carcinoma) HRE-bla reporter, beta-lactamase ratio, CoCl2, 17 h; activation: active compounds read high
Summary of the method: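 qHTS titration; ME-180 HRE-bla cells; EC50 CoCl2 co-treatment, 17 h at 37 degrees Celsius; CCF4 dye, ex 405nm, em 460nm and 530nm; %Activity from ratio; AC50.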

[17] = molecular target: Cytochrome P450 2C9 (Homo sapiens) (UniProt P11712); test: qHTS Assay for Inhibitors and Substrates of Cytochrome P450 2C9 (AID 883; active means well fitted curve in the direction sought with a large enough effect; an effect the other way counts as inactive or inconclusive; further: potency means the concentration at half of the fitted maximal effect; nearly all actives have a fitted effect of over 60% in size); settings: recombinant CYP2C9, luciferin-H luminescence, 60 min; series mostly up to 57.1 µM
Summary of the method: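 10nM CYP2C9 + 100uM Luciferin-H (=KM), 25mM KPO4; cpd 10 min 37C; NADPH regen, 60 min 37C; stop/detect with P450 Glo-Buffer 20 min; luminescence. Norm. to 57uM sulphaphenazole as full inhibition.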

Chain of Ubiquitin carboxyl-terminal hydrolase 1 (Homo sapiens) (O94782 whole entry, looked up): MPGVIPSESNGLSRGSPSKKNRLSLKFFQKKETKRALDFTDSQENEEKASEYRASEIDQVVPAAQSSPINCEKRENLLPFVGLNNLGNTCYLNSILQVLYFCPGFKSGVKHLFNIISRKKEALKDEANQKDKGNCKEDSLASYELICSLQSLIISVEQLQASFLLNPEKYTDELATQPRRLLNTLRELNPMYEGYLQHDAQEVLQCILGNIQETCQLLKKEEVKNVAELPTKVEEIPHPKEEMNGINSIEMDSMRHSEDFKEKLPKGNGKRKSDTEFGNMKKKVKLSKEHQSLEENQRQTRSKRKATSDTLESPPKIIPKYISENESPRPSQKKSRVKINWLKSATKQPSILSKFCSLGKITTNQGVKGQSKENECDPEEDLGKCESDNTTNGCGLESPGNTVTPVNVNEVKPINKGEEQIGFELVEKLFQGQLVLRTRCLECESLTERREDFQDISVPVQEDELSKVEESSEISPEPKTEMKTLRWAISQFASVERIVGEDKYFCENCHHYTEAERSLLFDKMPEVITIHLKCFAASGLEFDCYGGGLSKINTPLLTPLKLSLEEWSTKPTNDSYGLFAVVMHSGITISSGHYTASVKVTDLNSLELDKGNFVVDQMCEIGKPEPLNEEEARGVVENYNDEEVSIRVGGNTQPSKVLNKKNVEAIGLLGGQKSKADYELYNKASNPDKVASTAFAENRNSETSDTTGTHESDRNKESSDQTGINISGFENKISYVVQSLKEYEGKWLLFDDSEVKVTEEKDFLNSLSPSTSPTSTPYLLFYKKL
Chain of Glucocorticoid receptor (Homo sapiens) (P04150 whole entry, looked up, the tested form may be a part): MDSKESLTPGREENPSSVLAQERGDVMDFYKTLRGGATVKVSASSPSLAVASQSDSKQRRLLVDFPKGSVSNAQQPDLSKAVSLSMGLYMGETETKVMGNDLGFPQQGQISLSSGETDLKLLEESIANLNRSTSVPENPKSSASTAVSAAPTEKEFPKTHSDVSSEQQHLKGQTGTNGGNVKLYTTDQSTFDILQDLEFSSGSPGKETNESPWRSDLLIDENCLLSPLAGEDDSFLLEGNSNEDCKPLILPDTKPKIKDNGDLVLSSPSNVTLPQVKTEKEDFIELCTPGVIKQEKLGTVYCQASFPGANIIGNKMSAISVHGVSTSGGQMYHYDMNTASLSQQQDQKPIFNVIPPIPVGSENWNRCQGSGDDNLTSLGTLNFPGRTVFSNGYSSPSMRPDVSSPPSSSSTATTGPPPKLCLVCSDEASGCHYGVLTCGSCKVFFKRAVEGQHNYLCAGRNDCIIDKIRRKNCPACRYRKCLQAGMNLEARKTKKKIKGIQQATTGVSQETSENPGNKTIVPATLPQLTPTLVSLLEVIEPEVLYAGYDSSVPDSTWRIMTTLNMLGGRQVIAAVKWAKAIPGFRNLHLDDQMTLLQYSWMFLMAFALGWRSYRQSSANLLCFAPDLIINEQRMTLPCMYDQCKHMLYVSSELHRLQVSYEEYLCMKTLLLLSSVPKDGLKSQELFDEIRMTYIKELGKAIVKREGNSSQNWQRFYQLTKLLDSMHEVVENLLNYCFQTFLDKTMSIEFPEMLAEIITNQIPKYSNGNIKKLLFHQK
Chain of 3',5'-cyclic-AMP phosphodiesterase 4B (Homo sapiens) (Q07343 whole entry, looked up): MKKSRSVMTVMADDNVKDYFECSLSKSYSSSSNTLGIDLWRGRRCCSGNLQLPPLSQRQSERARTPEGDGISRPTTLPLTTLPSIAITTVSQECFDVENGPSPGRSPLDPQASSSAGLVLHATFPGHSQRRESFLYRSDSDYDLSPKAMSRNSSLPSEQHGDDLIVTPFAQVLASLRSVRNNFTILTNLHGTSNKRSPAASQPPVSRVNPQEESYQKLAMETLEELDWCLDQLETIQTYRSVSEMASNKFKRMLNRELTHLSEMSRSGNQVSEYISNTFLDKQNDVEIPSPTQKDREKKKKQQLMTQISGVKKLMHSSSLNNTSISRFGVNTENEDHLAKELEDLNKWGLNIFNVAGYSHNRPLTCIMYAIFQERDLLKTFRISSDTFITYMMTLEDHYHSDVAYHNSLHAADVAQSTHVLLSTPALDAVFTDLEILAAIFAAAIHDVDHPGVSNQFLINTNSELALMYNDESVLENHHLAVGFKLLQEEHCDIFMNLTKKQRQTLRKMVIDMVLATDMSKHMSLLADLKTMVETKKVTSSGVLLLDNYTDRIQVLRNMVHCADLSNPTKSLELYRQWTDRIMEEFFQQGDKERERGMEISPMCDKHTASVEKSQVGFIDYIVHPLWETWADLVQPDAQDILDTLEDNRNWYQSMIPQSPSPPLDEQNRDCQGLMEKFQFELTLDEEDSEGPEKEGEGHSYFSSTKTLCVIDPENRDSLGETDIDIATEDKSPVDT
Chain of Cytochrome P450 3A4 (Homo sapiens) (P08684 whole entry, looked up): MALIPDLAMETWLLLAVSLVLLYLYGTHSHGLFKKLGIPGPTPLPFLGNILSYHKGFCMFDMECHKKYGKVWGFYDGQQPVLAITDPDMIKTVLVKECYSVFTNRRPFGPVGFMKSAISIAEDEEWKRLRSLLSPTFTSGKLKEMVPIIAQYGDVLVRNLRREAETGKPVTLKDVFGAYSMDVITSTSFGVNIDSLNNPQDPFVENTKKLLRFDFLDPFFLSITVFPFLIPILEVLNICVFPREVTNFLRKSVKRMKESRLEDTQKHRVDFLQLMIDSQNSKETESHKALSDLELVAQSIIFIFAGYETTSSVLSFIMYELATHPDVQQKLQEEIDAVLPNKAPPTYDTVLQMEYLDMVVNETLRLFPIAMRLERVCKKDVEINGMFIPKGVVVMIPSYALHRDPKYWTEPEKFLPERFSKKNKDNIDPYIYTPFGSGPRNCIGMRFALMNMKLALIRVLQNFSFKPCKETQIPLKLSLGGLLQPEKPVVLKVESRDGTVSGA
Chain of Cytochrome P450 1A2 (Homo sapiens) (P05177 whole entry, looked up): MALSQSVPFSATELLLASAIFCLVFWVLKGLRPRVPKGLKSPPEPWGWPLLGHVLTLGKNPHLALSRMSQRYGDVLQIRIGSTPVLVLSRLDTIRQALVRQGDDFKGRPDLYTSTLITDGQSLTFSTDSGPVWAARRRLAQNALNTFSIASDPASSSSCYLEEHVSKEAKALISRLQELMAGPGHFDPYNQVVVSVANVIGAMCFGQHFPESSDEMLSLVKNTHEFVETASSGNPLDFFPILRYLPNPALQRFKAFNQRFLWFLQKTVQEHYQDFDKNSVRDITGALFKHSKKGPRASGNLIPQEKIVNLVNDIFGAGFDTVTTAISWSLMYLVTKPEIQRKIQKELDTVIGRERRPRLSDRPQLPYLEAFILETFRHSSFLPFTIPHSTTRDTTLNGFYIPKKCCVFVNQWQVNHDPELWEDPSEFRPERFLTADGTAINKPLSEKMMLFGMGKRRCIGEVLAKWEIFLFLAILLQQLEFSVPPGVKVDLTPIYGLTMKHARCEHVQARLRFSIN
Chain of Lysosomal acid glucosylceramidase (Homo sapiens) (P04062 whole entry, looked up): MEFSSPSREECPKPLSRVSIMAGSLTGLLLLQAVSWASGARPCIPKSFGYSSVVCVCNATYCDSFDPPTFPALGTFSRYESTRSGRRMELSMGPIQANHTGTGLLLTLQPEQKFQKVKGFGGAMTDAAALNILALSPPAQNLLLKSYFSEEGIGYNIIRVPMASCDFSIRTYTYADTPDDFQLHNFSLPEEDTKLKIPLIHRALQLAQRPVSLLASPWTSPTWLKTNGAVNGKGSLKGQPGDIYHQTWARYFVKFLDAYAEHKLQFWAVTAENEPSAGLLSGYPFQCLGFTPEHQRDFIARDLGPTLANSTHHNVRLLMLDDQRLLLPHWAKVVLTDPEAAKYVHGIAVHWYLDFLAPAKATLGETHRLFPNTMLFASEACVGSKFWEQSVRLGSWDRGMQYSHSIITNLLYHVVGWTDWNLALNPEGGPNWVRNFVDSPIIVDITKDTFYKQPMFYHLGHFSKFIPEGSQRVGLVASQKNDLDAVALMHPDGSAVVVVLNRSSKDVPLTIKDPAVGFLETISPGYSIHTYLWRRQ
Chain of Cytochrome P450 2C9 (Homo sapiens) (P11712 whole entry, looked up): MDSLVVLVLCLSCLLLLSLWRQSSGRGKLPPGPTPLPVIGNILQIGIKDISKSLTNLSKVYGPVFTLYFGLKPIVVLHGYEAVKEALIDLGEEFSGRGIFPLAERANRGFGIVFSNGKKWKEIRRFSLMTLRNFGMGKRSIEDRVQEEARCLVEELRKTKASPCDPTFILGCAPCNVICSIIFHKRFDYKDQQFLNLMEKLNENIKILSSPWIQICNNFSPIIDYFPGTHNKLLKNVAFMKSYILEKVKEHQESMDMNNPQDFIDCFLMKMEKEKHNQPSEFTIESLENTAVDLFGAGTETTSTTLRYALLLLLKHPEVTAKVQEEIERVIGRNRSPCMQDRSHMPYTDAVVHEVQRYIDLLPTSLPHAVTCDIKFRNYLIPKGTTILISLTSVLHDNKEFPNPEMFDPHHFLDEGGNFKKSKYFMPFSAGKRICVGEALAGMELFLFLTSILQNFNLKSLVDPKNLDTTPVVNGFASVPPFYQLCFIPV
Chain of Dual specificity protein kinase CLK4 (Homo sapiens) (Q9HAZ1 whole entry, looked up): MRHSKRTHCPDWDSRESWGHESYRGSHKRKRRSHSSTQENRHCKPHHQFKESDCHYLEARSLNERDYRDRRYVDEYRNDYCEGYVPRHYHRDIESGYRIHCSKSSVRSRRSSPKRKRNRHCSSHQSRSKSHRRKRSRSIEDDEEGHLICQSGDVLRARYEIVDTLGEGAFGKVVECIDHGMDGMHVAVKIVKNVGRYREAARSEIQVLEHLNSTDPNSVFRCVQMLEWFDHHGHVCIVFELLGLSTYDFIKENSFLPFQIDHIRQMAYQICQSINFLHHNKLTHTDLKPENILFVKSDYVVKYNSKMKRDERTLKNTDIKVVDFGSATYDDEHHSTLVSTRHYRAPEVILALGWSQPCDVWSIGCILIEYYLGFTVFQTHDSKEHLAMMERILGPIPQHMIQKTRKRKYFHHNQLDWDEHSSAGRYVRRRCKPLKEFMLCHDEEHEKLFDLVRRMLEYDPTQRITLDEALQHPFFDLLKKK

CN(C)C(=O)c1ccc(-c2ccc3ncnc(NCCN4CCOCC4)c3c2)cc1
inactive: Potency [1] > 11.4 µM | activity change, negative = inhibition [2] -5.51% | activity change, negative = inhibition [3] 6.26% | activity, negative = inhibition [4] -17.4% | Potency [5] > 46 µM | Potency [6] | Potency [7] | Potency [8] | Potency [9] | Potency [10] | outcome [11]

O=c1c(-c2ccc(F)cc2)nc2cncnc2n1C1CC1
inactive: Potency [1] > 11.4 µM | activity change, negative = inhibition [2] -6.77% | activity change, negative = inhibition [3] 2.7% | activity, negative = inhibition [4] -6.49% | Potency [13] > 9.22 µM | Potency [5] > 46 µM | Potency [6] | outcome [11]
active: Potency [12] 0.158 µM

COc1cccc(-c2nc(NCc3cnc(C)cn3)c3ccccc3n2)c1
active: Potency [12] 0.398 µM | Potency [14] 2.51 µM
inactive: Potency [1] > 11.4 µM | activity change, negative = inhibition [2] -17.2% | activity change, negative = inhibition [3] 20.9% | activity, negative = inhibition [4] -10.4% | Potency [13] > 46 µM | Potency [5] > 46 µM | Potency [6] | Potency [8] | Potency [15] | activation [16] 6.27% | Potency [10] | outcome [11]

COc1ccc(-n2c(=O)c(C)nc3cncnc32)cc1
inactive: Potency [1] > 11.4 µM | activity change, negative = inhibition [2] -7.74% | Potency [12] | activity change, negative = inhibition [3] 7.82% | activity, negative = inhibition [4] -15.1% | Potency [13] > 9.22 µM | Potency [5] > 46 µM | Potency [6] | Potency [7] | Potency [8] | outcome [11]
active: Potency [14] 5.01 µM

COCCn1c(=O)c(-c2ccc(Cl)cc2)nc2cnc(Oc3ccccc3)nc21
active: Potency [12] 0.794 µM | Potency [17] 7.94 µM
inactive: Potency [1] > 11.4 µM | activity change, negative = inhibition [2] -8.55% | activity change, negative = inhibition [3] 17.4% | activity, negative = inhibition [4] -10% | Potency [13] > 9.22 µM | Potency [5] > 46 µM | Potency [6] | Potency [7] | Potency [8] | outcome [11]

COCCn1c(=O)c(-c2cc(F)cc(F)c2)nc2cnc(Oc3cccc(Cl)c3)nc21
inactive: Potency [1] > 11.4 µM | activity change, negative = inhibition [2] 30.2% | activity change, negative = inhibition [3] -9.31% | activity, negative = inhibition [4] 24.9% | Potency [13] > 9.22 µM | Potency [5] > 46 µM | Potency [6] | Potency [7] | Potency [8] | outcome [11]
active: Potency [12] 5.01 µM | Potency [17] 3.98 µM

CN(C)c1ncc2nc(-c3ccc(F)cc3)c(=O)n(CCC#N)c2n1
inactive: Potency [1] > 11.4 µM | activity change, negative = inhibition [2] 4.59% | activity change, negative = inhibition [3] 8.55% | activity, negative = inhibition [4] 23.5% | Potency [13] > 9.22 µM | Potency [5] > 46 µM | Potency [6] | Potency [7] | outcome [11]
active: Potency [12] 1.26 µM

CN(C)C(=O)c1ccc(-c2nccc(NCc3cccnc3)n2)cc1
inactive: Potency [1] > 11.4 µM | activity change, negative = inhibition [2] -3.36% | activity change, negative = inhibition [3] 3.73% | activity, negative = inhibition [4] 2.62% | Potency [13] > 46 µM | Potency [5] > 46 µM | Potency [6] | Potency [7] | Potency [8] | Potency [10] | outcome [11]
active: Potency [12] 15.8 µM

O=c1c(CCc2ccccc2)nc2cncnc2n1C1CC1
active: Potency [12] 6.31 µM
inactive: Potency [1] > 11.4 µM | activity change, negative = inhibition [2] -0.738% | activity change, negative = inhibition [3] -8.26% | activity, negative = inhibition [4] -4.39% | Potency [13] > 9.22 µM | Potency [5] > 46 µM | Potency [6] | Potency [7] | Potency [8] | outcome [11]

CC(=O)NCCNc1ncnc2ccc(-c3ccc(C(=O)N(C)C)cc3)cc12
inactive: Potency [1] > 11.4 µM | activity change, negative = inhibition [2] -14.6% | activity change, negative = inhibition [3] -1.21% | activity, negative = inhibition [4] -0.482% | Potency [13] > 46 µM | Potency [5] > 46 µM | Potency [6] | Potency [7] | Potency [15] | Potency [10] | outcome [11]
active: Potency [12] 25.1 µM

CN(C)c1ncc2ncc(=O)n(C)c2n1
inactive: Potency [1] > 11.4 µM | activity change, negative = inhibition [2] -20.1% | activity change, negative = inhibition [3] 0.153% | activity, negative = inhibition [4] -5.5% | Potency [13] > 9.22 µM | Potency [5] > 46 µM | Potency [6] | Potency [7] | outcome [11]
active: Potency [12] 6.31 µM

COc1ncc2ncc(=O)n(CCC#N)c2n1
inactive: Potency [1] > 11.4 µM | activity change, negative = inhibition [2] 1.28% | activity change, negative = inhibition [3] -1.77% | activity, negative = inhibition [4] -9.79% | Potency [13] > 9.22 µM | Potency [5] > 46 µM | Potency [6] | Potency [7] | outcome [11]
active: Potency [12] 20 µM

From PubChem BioAssay (NCATS)
